# Results filed as inconclusive are left out. Activity calls are given as the source filed them. Rule for the calls: active = hit-call score of the fitted dose curve at least 0.9, where 1 is the maximum; inconclusive = response in the unintended direction; inactive = score below 0.9. Where a SMILES comes first, the peptide text is derived from it. Bridges are numbered along the chain shown (N, C = ends).
# Molecular target: Cellular tumor antigen p53 (Homo sapiens) (UniProt P04637)
# Experiment: TOX21_p53_BLA_p5_ratio: Tox21 HCT-116 p53 Agonism Beta-lactamase Assay, Ratio, Phase 5 (AID 2283599)
# Source text: TOX21_p53_BLA_p5 is a cell-based, single-readout assay that uses HCT116, a human intestinal cell line, […] in a 1536-well plate.TOX21_p53_BLA_p5_ratio is an assay readout measuring reporter gene via receptor activity and designed using inducible reporter (beta lactamase induction) detected with GAL4 b-lactamase reporter gene. The signal is derived from the ratio of cleaved (ch2) to uncleaved (ch1) reporter gene substrate used as the measure of target activity.Data from the assay component TOX21_p53_BLA_p5_ratio was analyzed into 1 assay endpoint. This assay endpoint, TOX21_p53_BLA_p5_ratio, was analyzed in the positive analysis fitting direction relative to DMSO as the negative control and baseline of activity. Using a type of inducible reporter, gain-of-signal activity can be used to understand changes in the reporter gene as they relate to the gene TP53. Furthermore, this assay endpoint can be referred to as a primary readout, because this assay has produced multiple assay endpoints and this ratio serves a reporter gene function to understand target activity. To generalize the intended target to other relatable targets, this assay endpoint is annotated to the DNA binding intended target family, where the subfamily is tumor suppressor.
# Thawing Method: Place 14 mL of pre-warmed thaw medium into a 15 mL of conical tub. Remove the vial of cells to be thawed from liquid nitrogen and thaw rapidly by placing at 37C in a water bath with gentle agitation for 1-2 minutes. Decontaminate the vial by wiping with 70% ethanol before opening in a biological safety cabinet. Transfer the vial contents drop-wise into 14 mL of thaw medium in a sterile 15-mL conical tub. Centrifuge cells at 900 rpm for 4 minutes and resuspend in thaw medium. Transfer contents to the T75 tissue culture flask containing Thaw Medium and place flask in a humidified 37C/5% CO2 incubator. Switch to growth medium at first passage.Propagation Method: Aspirate medium, rinse once in DPBS, add 0.25% Trypsin/EDTA and swirl to coat the cell evenly. Add an equal volume of Growth Medium to inactivate Trypsin after 2-3 minutes incubation at 37C. Centrifuge cells at 900 rpm for 4 minutes and resuspend in growth medium. Cell should be passage or fed at least twice a week.Assay Protocol: Harvest cells from culture in growth medium and resuspend in assay medium. 2.2 Dispense 4000 cells/5 uL/well into 1536-well black/clear bottom plates using a Multidrop dispenser. After the cells were incubated at 37C for 5 hours, 23 nL of compounds dissolved in DMSO were transferred to the assay plate by a PinTool resulting in a 217-fold dilution. Incubate the plates for 16 hours at 37C, 5% CO2. Add 1 uL of 6X LiveBLAzer FRET B/G (CCF4-AM) Substrate Mixture to each well using a BioRAPTR dispenser and incubate the plates at room temperature for 2 hours. Measure fluorescence intensity at 460 and 530 nm emission and 405 nm excitation by an Envision detector. Data is expressed as the ratio of 460nm/530nm emissions. Add 4 uL of Cell-titer Glo to each well using BioRAPTR and incubate the plates at room temperature for 2 hours. Measure fluorescence intensity by a VewLux plate reader.
# Chain of Cellular tumor antigen p53 (Homo sapiens) (P04637 whole entry, looked up): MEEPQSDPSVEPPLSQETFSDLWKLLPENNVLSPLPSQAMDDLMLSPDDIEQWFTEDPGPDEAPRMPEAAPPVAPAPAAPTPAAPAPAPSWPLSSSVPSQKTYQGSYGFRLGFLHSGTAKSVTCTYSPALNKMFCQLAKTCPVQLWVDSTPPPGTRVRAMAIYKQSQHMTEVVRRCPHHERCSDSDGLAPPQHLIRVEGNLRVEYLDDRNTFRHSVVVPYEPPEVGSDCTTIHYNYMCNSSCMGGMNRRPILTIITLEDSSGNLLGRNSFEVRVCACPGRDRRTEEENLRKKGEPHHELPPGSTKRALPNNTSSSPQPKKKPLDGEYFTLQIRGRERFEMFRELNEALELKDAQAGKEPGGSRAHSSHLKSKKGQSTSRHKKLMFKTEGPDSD
Compound,outcome,AC50
NC(=O)Nc1nc2ccccc2[nH]1,inactive,
CN1CCN(c2c(F)cc3c(=O)c(C(=O)O)cn4c3c2OCN4C)CC1,inactive,
COc1ccc(Nc2ccc(OC)cc2)cc1,inactive,
O=C(CCN1CCC(c2ccccc2)C1)c1ccc2c(c1)OCCO2 (stereo not given),,41.1 µM (active)
Cc1cc(O)ccc1O,inactive,
CCCn1c(=O)[nH]c(=O)c2[nH]cnc21,inactive,
O=C(C(=O)c1ccco1)c1ccco1,inactive,
NCCCC[C@H](NC(=O)[C@@H]1CCCN1C(=O)[C@@H]1CSSC[C@H](NC(=O)CNC(=O)CNC(=O)CN)C(=O)N[C@@H](Cc2ccc(O)cc2)C(=O)N[C@@H](Cc2ccccc2)C(=O)N[C@@H](CCC(N)=O)C(=O)N[C@@H](CC(N)=O)C(=O)N1)C(=O)NCC(N)=O (H-GGGCYFQNCPKG-NH2; disulfide 4-9),inactive,
CC(C)N(C)C,inactive,
C=CC(=O)CC,inactive,
COc1ccc(CCC(=O)c2c(O)cc(O[C@@H]3O[C@H](CO)[C@@H](O)[C@H](O)[C@H]3O[C@@H]3O[C@@H](C)[C@H](O)[C@@H](O)[C@H]3O)cc2O)cc1O,inactive,
N[C@@H](C(=O)N[C@@H]1C(=O)N2C(C(=O)O)=C(Cl)CC[C@H]12)c1ccccc1,inactive,
O=C(COCCOCCOCC(=O)Nc1c(I)cc(I)c(C(=O)O)c1I)Nc1c(I)cc(I)c(C(=O)O)c1I,inactive,
C=CCCCCCCCCCCC,inactive,
N[C@@H](CCC(=O)Nc1ccc([N+](=O)[O-])cc1)C(=O)O,inactive,
CC(=O)O[C@H]1CC[C@@]2(C)C(=CC[C@@H]3[C@@H]2CC[C@]2(C)C(c4cccnc4)=CC[C@@H]32)C1,inactive,
CNc1c2c(nn1C)CCCC2,inactive,
O=C1c2ccccc2C(=O)C1c1ccccc1,inactive,
CN1CCN(C(c2ccccc2)c2ccccc2)CC1,inactive,
COC(=O)C(C)(C)C,inactive,

Compound,outcome,AC50
O=C(Nc1cccc(C2=NCCN2)c1)Nc1cccc(C2=NCCN2)c1,inactive,
C[C@@H](O)C(=O)O,inactive,
C[C@H](O)C(=O)Nc1c(I)c(C(=O)NC(CO)CO)c(I)c(C(=O)NC(CO)CO)c1I,inactive,
CCN(CC)CCNC(=O)COc1ccc(OC)cc1,inactive,
CC(C)COC(=O)OCN1C(=O)CN(CCN2CC(=O)N(COC(=O)OCC(C)C)C(=O)C2)CC1=O,,7.4 µM (active)
CN(C)CCN(Cc1ccc(Cl)cc1)c1ccccn1,inactive,
COCCOC(=O)CC#N,inactive,
CC(=O)CC(=O)Nc1ccc(S(=O)(=O)O)cc1,inactive,
CCO/C([O-])=N/c1c[n+](N2CCOCC2)no1,inactive,
OCc1c2ccccc2cc2ccccc12,inactive,
O=S(=O)(O)CO,inactive,
CCCCCCCCCCCCCCCC/C=C/C1CC(=O)OC1=O (stereo not given),inactive,
CC(C)N=C=NC(C)C,inactive,
NC(=O)CC[C@@H](N)C(=O)O,inactive,
CCNS(=O)(=O)c1ccc(C)cc1,inactive,
O=C(O)[C@H](O)c1ccccc1,inactive,
CNC(=O)NC,inactive,
O=C(O)c1cc(C(=O)O)cc(C(=O)O)c1,inactive,
O=C(N=NC(=O)OCc1ccccc1)OCc1ccccc1,inactive,
CCCCCCCCCCCCCC=O,inactive,
